Rows were chosen to be rich in hits. Some 8.1% of all compounds tested hit in one or more screens of this group.
KB-3-1 tox = qHTS assay for MDR1-selective chemotherapeutics: Primary screen using the parental adenocarcinoma cell KB-3-1 | KB-3-1 viability, CellTiter-Glo ATP luminescence, 72 h | 400,000 tested, 1.4% active | Potency, µM (highest dose often 46.1 µM), usual class: cytotoxic; further: nearly all actives have a fitted effect of over 60% in size
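Using CellTiter-Glo luminescence, growth of non-resistant KB-3-1 adenocarcinoma cells is assessed 72 h after pin-tool compound addition at 37 °C. Normalized responses across the concentration series yield fitted curves.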
KB-V1 cytotox = qHTS assay for MDR1-selective chemotherapeutics: Primary screen using the drug-selected MDR subline cells KB-V1 | KB-V1 MDR cells viability, CellTiter-Glo, 72 h | 400,000 tested, 3.4% active | AID 1347076, 2019 | Potency, µM (series often up to 46.1 µM), hits mostly cytotoxic; further: nearly all actives have a fitted effect of over 60% in size
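Drug-selected KB-V1 cells, grown in DMEM lacking phenol red with 10% FBS, receive compound titrations; after three days at 37 degrees C, surviving cell ATP is quantified by CellTiter-Glo luminescence and responses normalized and curve-fitted.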
SW480 rereplic = A quantitative high throughput screen for small molecules that induce DNA re-replication in SW480 colon adenocarcinoma cells; SW480 DNA re-replication, Hoechst DNA content imaging, 48 h; Potency, µM (highest dose often 46.1 µM), most hits filed as activators; 340,000 tested, 1.8% active; AID 624297, 2012; further: nearly all actives have a fitted effect of over 55% in size
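250 cells/well; 23 nL cpd via pin tool; 48 hr, 37 C, 5% CO2; Hoechst 40 min; imager read of total nuclear intensity, ex 405/em 500-530 nm.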
MCF10A rereplic = A quantitative high throughput screen for small molecules that induce DNA re-replication in MCF 10a normal breast cells | 350,000 tested, 2.9% active | MCF 10A DNA re-replication, Hoechst nuclear intensity, 48 h | Potency, µM (top dose mostly 46.1 µM), usual class: activators; further: nearly all actives have a fitted effect of over 50% in size
ELG1 DNA repair = qHTS screen for small molecules that inhibit ELG1-dependent DNA repair in human embryonic kidney (HEK293T) cells expressing luciferase-tagged ELG1 | Potency, µM (doses to about 46.1 µM), hits mostly inhibitors | 330,000 tested, 2.3% active | AID 504467, 2011 | HEK293T ELG1-luciferase reporter, luminescence, 16 h; DNA damage induced by 5-fluorouridine; further: nearly all actives have a fitted effect of over 55% in size
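Step one: seed 2,000 cells per well. Step two: pin-transfer compound or DMSO alongside 5-fluorouridine. Step three: incubate 16 hr, 37 °C, 5% CO2. Step four: add ONE-Glo, wait 30 min, read luminescence.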
A number is an active result; i = inactive; ? = inconclusive; nt = no result shown; ! = not confirmed by another sample. The call rests on the fitted dose curve; in most records, active means well fitted curve in the direction sought with a large enough effect; inconclusive means small, poorly fitted or top-dose-only effect, or another doubt; inactive means no such curve, though single readings can be large; an effect the other way counts as inactive or inconclusive.

SMILES | KB-3-1 tox | KB-V1 cytotox | SW480 rereplic | MCF10A rereplic | ELG1 DNA repair
CC(=O)COC(=O)CCc1nc2ccccc2[nH]c1=O | i | i | i | i | i
Cc1noc(C)c1COC(=O)c1csc2c1CCC(C)C2 (stereo not given) | i | 21µM | i | ? | ?
C[C@H](CO)N1C[C@H](C)[C@H](CN(C)S(C)(=O)=O)OCc2ccccc2-c2c(n(C)c3ccccc23)C1=O | i | ? | nt | nt | nt
C[N+](C)(C)CC(=O)N/N=C/c1c2ccccc2cc2ccccc12 | i | ? | i | 18.4µM | i
CCOc1ccc(NC(=O)c2c(NC(=O)c3ccccc3F)sc3c2CCC3)cc1 | i | i | nt | nt | nt
C[C@@H]1CN([C@@H](C)CO)C(=O)CCCn2nncc2CO[C@H]1CN(C)S(C)(=O)=O | ? | i | nt | nt | nt
CCOC(=O)c1nc(Nc2ccc(N3CCC(C)CC3)cc2)c2ccccc2n1 | i | i | i | i | 5.8µM
CCOc1ccc2oc(C(=O)N(Cc3nnc(-c4ccccc4Cl)o3)C3CC3)c(C)c2c1 | i | ? | i | i | 9.2µM
NCCCn1cnc2ccccc21 | i | ? | i | 0.581µM | i
O=C(NCCc1ccc(F)cc1)C(=O)NCC1CCCN1S(=O)(=O)c1ccccc1 (stereo not given) | 18µM | 5.8µM | ? | ? | ?
CC1=C(C(=O)Nc2ccccc2C)C(c2cccs2)NC(=S)N1 (stereo not given) | i | i | i | i | i
COc1cccc(CNC(=O)c2c(C)nn(-c3ccc(F)cc3)c2-n2cccc2)c1 | i | 9.2µM | nt | nt | nt
CCN(CC)c1ccc(C(=O)N/N=C(\C)c2ccc(O)cc2)cc1 | 13µM | i | i | 8.2µM | i
CCOC(=O)c1c(C)c(C(=O)NCc2ccccn2)c(C)n1CC | i | 16µM | ? | i | i
CCc1ccc(-c2cc(C)no2)cc1S(=O)(=O)NCCc1ccc(OC)c(OC)c1 | i | i | i | i | ?
CN(C)c1ccc(/C=C/c2cc3ccccc3c[n+]2C)cc1 | 0.82µM | i | nt | nt | nt
CCSc1nnc(NC(=O)c2cccc(OCc3c(C)noc3C)c2)s1 | i | i | i | ? | ?
Cc1ccc(C(=O)Nc2nnc(-c3ccncc3)o2)cc1 | i | i | i | i | i
C[n+]1c2n(c3ccccc31)N=C(c1ccccc1)CS2 | 2.9µM | i | ? | ? | 5.8µM!
COc1ccc(CCNC(=O)C(=O)NCc2ccccc2)cc1OC | 20.6µM | ? | 18.4µM | ? | i
Cc1cc(C)c2nc(C)cc(Nc3cccc(C(=O)O)c3)c2c1 | ? | i | nt | nt | nt
O=C(OC1CCCCC1)c1ccc(NC(=O)c2ccco2)cc1 | i | i | i | 15µM | ?
Cn1c(=O)n(C)c2cc(NC(=O)c3ccccc3)ccc21 | i | i | nt | nt | nt
C=CCN1C(=O)C2C3CC(=O)C(c4ccccc43)C2C1=O (stereo not given) | i | i | 5.2µM | i | i
CN1CCN(C(=O)CCCN2C(=O)/C(=C/c3ccc(Cl)cc3)SC2=S)CC1 | ? | ? | i | ? | 18µM
SMILES | KB-3-1 tox | KB-V1 cytotox | SW480 rereplic | MCF10A rereplic | ELG1 DNA repair
CC1=CSC2=NC(=O)/C(=C\c3cccn3-c3ccccc3)C(=N)N12 | i | ? | i | i | ?
CCC(=O)c1ccc2c(c1)N(CCCN1CCN(CCO)CC1)c1ccccc1S2 | nt | nt | ? | 33µM | nt
CC(=O)N1N=C(c2cccc([N+](=O)[O-])c2)OC1(C)CC(=O)Nc1ccccc1 (stereo not given) | i | 20.6µM | i | i | i
O=C(Nc1cc(=O)c2ccccc2o1)N1CCOCC1 | i | ? | i | ? | 5.8µM
Nc1nc(NCc2ccccc2Cl)c2[nH]cnc2n1 | i | i | nt | nt | nt
COc1ccc(CCn2c(=N)c(C(=O)NCc3ccco3)cc3c(=O)n4ccccc4nc32)cc1 | i | 23µM | i | 9.2µM | 16µM
O=C(Cc1ccccc1)N/N=C/c1cc(Br)cc(Cl)c1O | ? | i | ? | ? | ?
CSCCC(NC(=O)c1ccccc1)C(=O)NCCCSc1ccccc1 (stereo not given) | i | i | i | i | i
CCN(CC)CCCNc1nc2ccccc2c2[nH]c3ccc(OC)cc3c12 | ? | 16.4µM | ? | i | nt
O=C(N/N=C/c1ccc(F)cc1)c1sccc1OCc1ccc(F)cc1 | ? | 7.31µM | 9.2µM | 7.31µM | i

Screening data: PubChem, National Center for Advancing Translational Sciences (NCATS)
